This is a sample that favours compounds with a hit; in the whole collection about 12% have one here.
HP1b chromo inh = inhibitors of HP1-beta chromodomain binding to methylated histone tails; P83916; AlphaScreen HP1-beta / biotin-H3K9me3 peptide binding; Potency, µM (highest dose often 114 µM), hits mostly inhibitors; 0.56% of 390,000 active; also: nearly all actives have a fitted effect of over 70% in size
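Compound inhibition of the preformed complex between 50 nM HP1-beta and 50 nM biotinylated H3K9me3 peptide was read by AlphaScreen. Buffer was PBS pH 7.4 with 0.01% Tween-20. Incubations ran 30 min at room temperature, with 10 ug/mL donor/acceptor beads.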
PLK1 PBD block = PLK1 (human) polo-box domain binding inhibition; Plk1 PBD binding of FITC phosphopeptide, fluorescence polarization; Potency, µM, usual class: inhibitors; 2.8% of 360,000 active; AID 720504; also: series mostly up to about 57 µM; nearly all actives have a fitted effect of over 65% in size
PI5P4K alpha inh = PI5P4K alpha (human) kinase inhibition; P48426; max response, %; 1.2% of 330,000 active; AID 652105; PI5P4Kalpha enzyme, ADP-Glo luminescence, 60 min; active compounds read low; active = max response of -50% or lower; inconclusive = between -30% and -50%; inactive = -30% or higher; also: value at the top dose of about 77 µM
Target sequence (P48426 whole entry, looked up): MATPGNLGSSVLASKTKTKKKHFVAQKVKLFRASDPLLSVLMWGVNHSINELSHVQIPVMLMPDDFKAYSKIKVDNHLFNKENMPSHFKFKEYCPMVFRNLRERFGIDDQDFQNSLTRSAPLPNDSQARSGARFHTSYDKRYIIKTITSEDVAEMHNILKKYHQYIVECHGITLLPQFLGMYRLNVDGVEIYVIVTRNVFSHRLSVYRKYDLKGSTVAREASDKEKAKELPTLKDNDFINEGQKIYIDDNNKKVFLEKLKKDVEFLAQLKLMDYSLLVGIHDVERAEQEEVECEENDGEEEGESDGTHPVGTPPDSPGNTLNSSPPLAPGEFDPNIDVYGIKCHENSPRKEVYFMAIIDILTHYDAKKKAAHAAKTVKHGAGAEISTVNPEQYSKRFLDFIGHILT
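Human PI5P4Kalpha with substrate in 0.038 M HEPES pH 7.4, 0.28 mM EGTA, 0.1% CHAPS, 5% DMSO; reaction started with 5 microM ATP (final), 60 min at room temperature. ADP formed read by ADP-Glo luminescence.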
JMJD2A Tudor = JMJD2A Tudor domain (human) inhibition; AlphaScreen JMJD2A-Tudor / H3K4me3 peptide binding; O75164; Potency, µM (highest dose often 114 µM), actives largely listed as inhibitors; 4.4% of 390,000 active; also: nearly all actives have a fitted effect of over 50% in size
G9a block = blocks human histone lysine methyltransferase G9a; Q96KQ7; Potency, µM (doses to about 102 µM), hits mostly inhibitors; 8.8% of 350,000 active; AID 504332; G9a H3K9 monomethylation, AlphaScreen, 2 h; also: nearly all actives have a fitted effect of over 75% in size
Target sequence (Q96KQ7 913-1193 limits assumed): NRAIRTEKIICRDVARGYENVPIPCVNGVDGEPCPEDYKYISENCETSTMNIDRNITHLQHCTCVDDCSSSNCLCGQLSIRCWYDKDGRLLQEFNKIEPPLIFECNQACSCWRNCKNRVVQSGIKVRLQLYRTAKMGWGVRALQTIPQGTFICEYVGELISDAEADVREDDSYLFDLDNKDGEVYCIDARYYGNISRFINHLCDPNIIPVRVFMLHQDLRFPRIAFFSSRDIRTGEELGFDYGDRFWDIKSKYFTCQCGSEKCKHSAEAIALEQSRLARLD
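AlphaScreen read-out: biotin-H3K9 peptide (500 nM) methylation by 20 nM enzyme with 20 uM SAM, 2 h at room temperature after 15 min compound preincubation; anti-monomethyl H3K9 antibody plus donor/acceptor beads, 10 min dark.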
BAZ2B inh = blocks human BAZ2B; Q9UIF8; AlphaScreen BAZ2B-H3K14Ac peptide displacement; Potency, µM (series often up to 114 µM), hits mostly inhibitors; 4.4% of 360,000 active; AID 504333; also: nearly all actives have a fitted effect of over 60% in size
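In this displacement format the biotinylated H3(5-23) peptide acetylated at Lys14 serves as ligand at 50 nM, with BAZ2B at 50 nM in PBS pH 7.4 containing 0.01% Tween-20. Donor and acceptor beads are 10 ug/mL final.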
Of the large screens only hits and unclear results are named; the others gave an inactive call. Unless noted, calls follow the shape of the dose curve; as a rule, active = well fitted curve in the direction sought with a large enough effect; inconclusive = small, poorly fitted or top-dose-only effect, or another doubt; inactive = no such curve, though single readings can be large; an effect the other way counts as inactive or inconclusive.

COCc1c(C(=O)N/N=C\c2ccccn2)nnn1-c1nonc1N	JMJD2A Tudor 79µM, G9a block 0.79µM, BAZ2B inh 40µM
Cc1ccc(-c2c(=O)n(O)c3ccccc3[n+]2[O-])cc1	JMJD2A Tudor inconclusive, G9a block 50µM
COc1ccc(CCNc2oc(COc3ccc(Br)cc3)nc2C#N)cc1OC	JMJD2A Tudor inconclusive, G9a block 40µM, BAZ2B inh inconclusive
O=C(CSc1nc2ccccc2[nH]1)c1ccccc1F	none
CCn1c(CCNC(=O)c2cccs2)n[nH]c1=S	JMJD2A Tudor inconclusive, G9a block inconclusive
COc1ccc(C(=O)Nc2ccc3nc(C)sc3c2)cc1OC	none
O=C(CNCc1cccc(Cl)c1)N1CCc2ccccc2C1	JMJD2A Tudor 20µM, G9a block 14µM, BAZ2B inh 56µM
CCOC(=O)C1=C(C)NC(=S)NC1C (stereo not drawn)	none
O=C(Nc1nccs1)c1ccc(Cl)nc1	G9a block inconclusive
COc1ccccc1/C=C/C(=O)NC(=S)Nc1ccccn1	none
NC(=S)N/N=C/c1c[nH]c2ccc(OCc3ccccc3)cc12	PLK1 PBD block inconclusive, JMJD2A Tudor inconclusive, G9a block 40µM, BAZ2B inh 35µM
CCc1cc(-c2n[nH]c(C)c2-c2nc3ccccc3n2C)c(O)c(CN2CCN(C)CC2)c1O	JMJD2A Tudor inconclusive, G9a block 45µM, BAZ2B inh inconclusive (no result: PI5P4K alpha inh)
CS(=O)(=O)c1ccc(Cl)c(NC(=O)Cc2c(F)cccc2Cl)c1	none
N#Cc1ccc(OCC(=O)OCC(=O)Nc2ccc(N3CCOCC3)cc2)cc1	G9a block inconclusive
O=C(Cc1ccc2c(c1)CCCC2)Nc1ccccc1Br	PLK1 PBD block 24µM, G9a block 45µM (no result: PI5P4K alpha inh)
COC(=O)c1cc(C)nc2c1c(=O)nc(SCc1cccc(C)c1)n2C1CC1	none (no result: PLK1 PBD block, PI5P4K alpha inh)
COc1cc(OC)c(NC(=O)CCc2nc(C3=CCN(Cc4cccc(Cl)c4)CC3)no2)cc1Cl	JMJD2A Tudor inconclusive, G9a block inconclusive (no result: PLK1 PBD block, PI5P4K alpha inh)
COCCNc1nnc(SCC(=O)NC(=O)c2ccc(Cl)cc2)s1	none
CCOC(=O)CSc1nnc(-c2cc(OC)c(OC)c(OC)c2)o1	none (no result: G9a block)
O=C1C=C(Nc2ccc(O)cc2)CC(c2ccco2)C1 (stereo not drawn)	G9a block inconclusive
CCc1nc(N2CCN(CC(=O)NCC3CCCO3)CC2)c(C#N)c2c1COC(C)(C)C2 (stereo not drawn)	BAZ2B inh 50.1µM (no result: G9a block)
CCN1CCN(c2ncnc3c2cnn3-c2ccc(F)cc2)CC1	none (no result: PLK1 PBD block, PI5P4K alpha inh)
CCOc1cc2[nH]c(=S)n(Cc3ccc(C(=O)O)cc3)c(=O)c2cc1OCC	JMJD2A Tudor inconclusive, G9a block 18µM
O=S(=O)(Nc1nc2ccccc2nc1Nc1ccc2c(c1)OCCO2)c1cccs1	JMJD2A Tudor inconclusive, G9a block inconclusive, BAZ2B inh 50µM (no result: PI5P4K alpha inh)
COc1ccccc1CNc1ncncc1-c1ccccc1Cl	none (no result: HP1b chromo inh, PLK1 PBD block, PI5P4K alpha inh, JMJD2A Tudor, BAZ2B inh)
COc1ccc(N2CCN(C(CNC(=O)C(=O)NCc3cccs3)c3ccco3)CC2)cc1 (stereo not drawn)	PLK1 PBD block inconclusive, G9a block 39.8µM, BAZ2B inh inconclusive
O=C1COc2ccc(N3C(=O)C=CC3=O)cc2N1	G9a block 1.4µM, BAZ2B inh 100µM (no result: HP1b chromo inh, PLK1 PBD block, PI5P4K alpha inh, JMJD2A Tudor)
CCn1c(CNC(=O)C23CC4CC(CC(C4)C2)C3)nnc1SC	PI5P4K alpha inh inconclusive
CCOc1cc(C2C3=C(CC(C)(C)CC3=O)OC3=C2C(=O)CC(C)(C)C3)cc([N+](=O)[O-])c1O	PLK1 PBD block 34µM, G9a block inconclusive, BAZ2B inh inconclusive
Cc1cccc(N2CCN(C(=O)CCc3c(C)nc4ncnn4c3C)CC2)c1C	none (no result: PLK1 PBD block, PI5P4K alpha inh)
CC(NC(=O)C(=O)NCCCn1ccnc1)c1ccccc1 (stereo not drawn)	none
CC[C@H](C)NC(=O)CCCCCn1c(=S)[nH]c2c([nH]c3ccc(OC)cc32)c1=O	none
CCC(=O)N1CCc2cc(S(=O)(=O)NCCC(=O)Nc3ccc(CC)cc3)ccc21	none (no result: PLK1 PBD block, PI5P4K alpha inh, BAZ2B inh)
COc1cccc(CNC(=O)CCC2CCCN(C(=O)c3cc(C)on3)C2)c1 (stereo not drawn)	none
Cc1nn2cc(-c3ccc(OC(C)C)cc3)nc2s1	BAZ2B inh inconclusive (no result: PLK1 PBD block, PI5P4K alpha inh)
CN(C)c1ccc(NC2=C(Cl)C(=O)c3ccccc3C2=O)cc1	HP1b chromo inh 5.01µM, JMJD2A Tudor 6.31µM, G9a block 2.24µM, BAZ2B inh 2.51µM
CCO/C(C)=C1\C(=O)N(CC)c2ccccc21	G9a block 50µM
CN1CCN(C=NC2=NN(c3cccc(C(F)(F)F)c3)CC2)CC1	HP1b chromo inh inconclusive, JMJD2A Tudor inconclusive, G9a block 2.8µM, BAZ2B inh inconclusive
CC(C)(C)OC(=O)NC(Cc1ccccc1)C(=O)NC1COC2CC(n3ccc(=O)[nH]c3=O)OC12 (stereo not drawn)	HP1b chromo inh inconclusive (no result: PLK1 PBD block, PI5P4K alpha inh, G9a block, BAZ2B inh)
CCN1C(=O)C(=Cc2cccc(OC)c2Oc2ccc([N+](=O)[O-])cc2[N+](=O)[O-])SC1=S	HP1b chromo inh inconclusive, JMJD2A Tudor inconclusive, G9a block 45µM, BAZ2B inh 25µM
CCCCn1c(N)c(N(CC(C)C)C(=O)c2cc(-c3ccncc3)nc3ccccc23)c(=O)[nH]c1=O	G9a block 56µM
COc1ccc(C)cc1Nc1n[n+](-c2ccccc2)c(-c2cc(OC)c(OC)cc2Br)s1	JMJD2A Tudor inconclusive, G9a block 40µM, BAZ2B inh 50µM
Cc1ccc(N(CCC#N)C(=O)COC(=O)c2cc(C)no2)cc1	G9a block 22µM
CC1(C)Cc2ccccc2C(=O)N1	none
COc1ccc(NC(=O)c2cccn2-c2nnc(N3CCCCC3)s2)cc1	none (no result: PLK1 PBD block, PI5P4K alpha inh)
CC(C)(C)Nc1nc2cc([N+](=O)[O-])ccc2o1	none
COc1ccc(C(=O)Nc2cc(C(F)(F)F)ccc2-n2cncn2)cc1	none
N#Cc1ccc(C(=O)N2CCN(C(=O)C3CCCO3)CC2)cc1 (stereo not drawn)	G9a block inconclusive
CC(C)=CCC/C(C)=C/Cc1c(O)ccc(C(=O)/C=C/c2ccc(O)cc2)c1O	JMJD2A Tudor inconclusive, G9a block inconclusive, BAZ2B inh inconclusive
CCOc1ccc(CCNC(=O)c2ccc(CS(=O)(=O)Cc3ccccc3Cl)o2)cc1OCC	BAZ2B inh inconclusive (no result: PLK1 PBD block, PI5P4K alpha inh)
O=c1c(-c2ccco2)[n+]([O-])c2ccccc2n1OCc1ccccc1[N+](=O)[O-]	G9a block 35µM
O=C(CC1C(=O)NCCN1Cc1cccc(F)c1)NCCCCCN1CCOCC1 (stereo not drawn)	G9a block 70.8µM

Source: PubChem
